“And” between values parts separate entries of the source, which are not always exact repeats. Equal entries are not always repeated. Results filed as inconclusive are left out. Some structures have more than one record in an assay (separate samples or runs), and their calls can disagree. The source made the active and inactive calls. Calls follow the shape of the dose curve; as a rule, active = well fitted inhibition curve with a large enough effect in the repeat runs; inconclusive = weak or mixed curves; inactive = no such curve, though single readings can be large or run the other way.
target: Cytochrome P450 2C19 (Homo sapiens) (UniProt P33261); test: Cytochrome P450 Family 2 Subfamily C Member 19 (CYP2C19) small molecule antagonists: luciferase reporter qHTS assay (AID 1671197); settings: P450-Glo CYP2C19 enzyme, luciferin luminescence, 1 h; series mostly up to 115 µM; activity change, negative = inhibition: at the top concentration; also: nearly all actives have a fitted effect of over 65% in size
Outline: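 Light output is proportional to CYP2C19 activity: proluciferin substrate is converted to luciferin, then detected by a luciferin detection reagent that also stops the 1 h, 37C NADPH-driven reaction. Ketoconazole serves as positive control.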
% is scaled to controls: 0 for no effect and ±100 for the full control effect; potency is read from the fitted curve at half-maximal effect.

Chain of Cytochrome P450 2C19 (Homo sapiens) (P33261 whole entry, looked up): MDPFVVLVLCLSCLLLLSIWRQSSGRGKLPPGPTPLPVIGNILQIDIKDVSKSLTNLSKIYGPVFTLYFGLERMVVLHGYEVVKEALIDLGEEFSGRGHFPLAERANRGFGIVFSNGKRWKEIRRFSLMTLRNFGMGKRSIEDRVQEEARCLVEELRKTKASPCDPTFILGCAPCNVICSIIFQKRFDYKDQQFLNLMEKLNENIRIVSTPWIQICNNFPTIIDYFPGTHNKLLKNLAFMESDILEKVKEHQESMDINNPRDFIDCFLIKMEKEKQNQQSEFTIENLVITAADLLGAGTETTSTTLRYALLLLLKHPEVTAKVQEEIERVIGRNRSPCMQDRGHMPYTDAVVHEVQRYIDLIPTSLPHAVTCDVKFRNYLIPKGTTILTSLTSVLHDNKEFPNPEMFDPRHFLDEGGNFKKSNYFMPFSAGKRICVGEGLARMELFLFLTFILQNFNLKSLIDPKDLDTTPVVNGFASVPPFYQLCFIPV

Row | Compound | activity change, negative = inhibition | Potency
1 | CN(C)C(=O)COC(=O)Cc1ccc(OC(=O)c2ccc(N=C(N)N)cc2)cc1 | 18.6% [at 52.9 µM] (inactive) | –
2 | Nc1ccc(NCCO)c([N+](=O)[O-])c1 | – | 79.6 µM (active)
3 | CC1=Nc2ccccc2C1(C)C | – | 63.4 µM (active)
4 | CCCCCCCC | -29% (inactive) | –
5 | CC(CO)Oc1ccccc1 (stereo unspecified) | – | 36.7 µM (active)
6 | CC(=O)CC(=O)Nc1ccc(S(=O)(=O)O)cc1 | -2.19% (inactive) | –
7 | COC1=C(OC)C(=O)C(CCCCCCCCCCO)=C(C)C1=O | – | 4.9 µM (active)
8 | CC(=O)[C@H]1CC[C@H]2[C@@H]3CCC4=CC(=O)CC[C@]4(C)[C@H]3CC[C@]12C | – | 3.54 µM (active) and 3.99 µM (active)
9 | Oc1ccccc1O | – | 80.6 µM (active) and inactive
10 | CC1(C)CCC[C@]2(C)[C@H]3CCO[C@]3(C)CC[C@@H]12 | 12.7% (inactive) | –
11 | Cc1ccc(-c2ccccc2)cc1 | 14.5% (inactive) | –
12 | OC12N=C(c3ccccc3)SC1Cc1cc(Cl)ccc12 (stereo unspecified) | – | 0.126 µM (active)
13 | CCn1c2ccccc2c2cc([N+](=O)[O-])ccc21 | – | 7.96 µM (active)
14 | O=C(/C=C/c1ccccc1)OC/C=C/c1ccccc1 | – | 35.6 µM (active)
15 | NC(=S)NC(N)=S | – | 20 µM (active)
16 | Clc1nnc(Cl)c2ccccc12 | 20.1% (inactive) | –
17 | CC1(C)CCC[C@]2(C)[C@H]3CC(=O)O[C@]3(C)CC[C@@H]12 | – | 39.9 µM (active)
18 | Cc1cc(C(C#N)c2ccc(Cl)cc2)c(Cl)cc1NC(=O)c1cc(I)cc(I)c1O (stereo unspecified) | – | 8.71 µM (active)
19 | CCCC(=O)OCCc1ccccc1 | 24.2% (inactive) | –

Row | Compound | activity change, negative = inhibition | Potency
20 | Cc1cc(-n2nc3ccc(Cl)cc3n2)c(O)c(C(C)(C)C)c1 | 2.76% [at 52.9 µM] (inactive) | –
21 | CCCNCCC | 18.9% (inactive) | –
22 | O=C(O)c1cccc(C(F)(F)F)c1 | -15.9% (inactive) | –
23 | Cl[Si](Cl)(c1ccccc1)c1ccccc1 | – | 20.5 µM (active)
24 | C=CC(=O)OCCOC(=O)C=C | 21.5% (inactive) | –
25 | CCc1ccc(Br)cc1 | -2.66% (inactive) | –
26 | CN1CCCCC1CCN1c2ccccc2Sc2ccc(S(C)=O)cc21 (stereo unspecified) | 13% [at 52.9 µM] (inactive) | –
27 | CCCCC/C=C\C/C=C\CCCCCCCC(=O)O | – | 22.1 µM (active) and inactive
28 | [Cl][Pt-2]([Cl])([Cl])[Cl] | – | 22.6 µM (active)
29 | Cc1cccc2cccnc12 | – | 70.5 µM (active)
30 | Nc1cc(Cl)c(O)c(Cl)c1 | – | 20 µM (active)
31 | COc1cc(C)ccc1O | – | 56.4 µM (active)
32 | Cc1cc(C(C)(C)C)cc(C)c1CC1=NCCN1 | 24.8% [at 52.9 µM] (inactive) | –
33 | CC(=O)c1ccc(C(C)=O)cc1 | – | 64.8 µM (active)
34 | COC(=O)Nc1nc2ccc(C(=O)c3ccccc3)cc2[nH]1 | 13.4% [at 52.9 µM] (inactive) | –
35 | Nc1ccc(C(=O)O)c(O)c1 | 10.9% [at 52.9 µM] (inactive) | –
36 | Cc1c(C)c([N+](=O)[O-])c(C(C)(C)C)c([N+](=O)[O-])c1C | – | 28.3 µM (active)
37 | CCOC(=O)c1ccc(C2CCC(NC[C@H](O)COc3ccc(O)c(NS(C)(=O)=O)c3)CC2)cc1 (stereo partly specified) | – | 32.8 µM (active)
38 | Cc1nc(-c2ccc(Cl)cc2)oc1COC(C)(C)C(=O)O | 7.56% [at 52.9 µM] (inactive) | –

target: Cytochrome P450 2C9 (Homo sapiens) (UniProt P11712); test: Cytochrome P450 Family 2 Subfamily C Member 9 (CYP2C9) small molecule antagonists: luciferase reporter qHTS assay (AID 1671198); settings: P450-Glo CYP2C9 enzyme assay, luciferin luminescence; series mostly up to 115 µM; activity change, negative = inhibition: at the top concentration; also: nearly all actives have a fitted effect of over 50% in size
Outline: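 P450-Glo proluciferin substrate with CYP2C9 enzyme; 10 min RT preincubation, then NADPH regeneration 1 h at 37C; luciferin detection reagent 20 min RT, luminescence in relative luminescence units.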

Chain of Cytochrome P450 2C9 (Homo sapiens) (P11712 whole entry, looked up): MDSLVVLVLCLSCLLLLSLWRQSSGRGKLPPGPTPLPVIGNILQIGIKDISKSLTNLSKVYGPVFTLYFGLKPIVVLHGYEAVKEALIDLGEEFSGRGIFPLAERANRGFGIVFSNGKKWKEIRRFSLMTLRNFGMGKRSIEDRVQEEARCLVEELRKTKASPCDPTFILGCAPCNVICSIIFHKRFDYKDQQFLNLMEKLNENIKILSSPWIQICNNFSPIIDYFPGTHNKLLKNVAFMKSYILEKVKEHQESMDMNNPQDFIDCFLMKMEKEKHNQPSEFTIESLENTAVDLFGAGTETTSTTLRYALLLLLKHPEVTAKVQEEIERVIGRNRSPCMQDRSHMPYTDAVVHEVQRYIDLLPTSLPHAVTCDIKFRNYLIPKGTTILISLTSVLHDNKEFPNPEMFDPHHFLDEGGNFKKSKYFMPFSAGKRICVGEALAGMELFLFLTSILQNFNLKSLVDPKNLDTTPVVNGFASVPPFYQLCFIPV

Row | Compound | activity change, negative = inhibition | Potency
39 | CN(C)C(=O)COC(=O)Cc1ccc(OC(=O)c2ccc(N=C(N)N)cc2)cc1 | 1.12% [at 53 µM] (inactive) | –
40 | Nc1ccc(NCCO)c([N+](=O)[O-])c1 | – | 35.6 µM (active)
41 | CC1=Nc2ccccc2C1(C)C | – | 40 µM (active)
42 | CCCCCCCC | -23.7% (inactive) | –
43 | CC(CO)Oc1ccccc1 (stereo unspecified) | -11.6% (inactive) | –
44 | CC(=O)CC(=O)Nc1ccc(S(=O)(=O)O)cc1 | -11.7% (inactive) | –
45 | COC1=C(OC)C(=O)C(CCCCCCCCCCO)=C(C)C1=O | – | 11 µM (active)
46 | CC(=O)[C@H]1CC[C@H]2[C@@H]3CCC4=CC(=O)CC[C@]4(C)[C@H]3CC[C@]12C | – | 22.3 µM (active) and 25.2 µM (active)
47 | Oc1ccccc1O | -12.2% (inactive) | –
48 | CC1(C)CCC[C@]2(C)[C@H]3CCO[C@]3(C)CC[C@@H]12 | 0.867% (inactive) | –
49 | Cc1ccc(-c2ccccc2)cc1 | -12.1% (inactive) | –
50 | OC12N=C(c3ccccc3)SC1Cc1cc(Cl)ccc12 (stereo unspecified) | – | 0.894 µM (active)
51 | CCn1c2ccccc2c2cc([N+](=O)[O-])ccc21 | -1.53% (inactive) | –
52 | O=C(/C=C/c1ccccc1)OC/C=C/c1ccccc1 | – | 31.7 µM (active)
53 | NC(=S)NC(N)=S | – | 7.96 µM (active)
54 | Clc1nnc(Cl)c2ccccc12 | -6.88% (inactive) | –
55 | CC1(C)CCC[C@]2(C)[C@H]3CC(=O)O[C@]3(C)CC[C@@H]12 | – | 39.9 µM (active)
56 | Cc1cc(C(C#N)c2ccc(Cl)cc2)c(Cl)cc1NC(=O)c1cc(I)cc(I)c1O (stereo unspecified) | – | 17.4 µM (active)
57 | CCCC(=O)OCCc1ccccc1 | -12.3% (inactive) | –

Row | Compound | activity change, negative = inhibition | Potency
58 | Cc1cc(-n2nc3ccc(Cl)cc3n2)c(O)c(C(C)(C)C)c1 | -8.75% [at 53 µM] (inactive) | –
59 | CCCNCCC | 0.421% (inactive) | –
60 | O=C(O)c1cccc(C(F)(F)F)c1 | – | 79.6 µM (active)
61 | Cl[Si](Cl)(c1ccccc1)c1ccccc1 | – | 23 µM (active)
62 | C=CC(=O)OCCOC(=O)C=C | -3.96% (inactive) | –
63 | CCc1ccc(Br)cc1 | 2.62% (inactive) | –
64 | CN1CCCCC1CCN1c2ccccc2Sc2ccc(S(C)=O)cc21 (stereo unspecified) | -0.785% [at 53 µM] (inactive) | –
65 | CCCCC/C=C\C/C=C\CCCCCCCC(=O)O | – | 35 µM (active) and 31.7 µM (active)
66 | [Cl][Pt-2]([Cl])([Cl])[Cl] | – | 25.3 µM (active)
67 | Cc1cccc2cccnc12 | -18.2% (inactive) | –
68 | Nc1cc(Cl)c(O)c(Cl)c1 | – | 28.3 µM (active)
69 | COc1cc(C)ccc1O | -13.6% (inactive) | –
70 | Cc1cc(C(C)(C)C)cc(C)c1CC1=NCCN1 | 8.15% [at 53 µM] (inactive) | –
71 | CC(=O)c1ccc(C(C)=O)cc1 | -8.18% (inactive) | –
72 | COC(=O)Nc1nc2ccc(C(=O)c3ccccc3)cc2[nH]1 | 66.7% [at 53 µM] (inactive) | –
73 | Nc1ccc(C(=O)O)c(O)c1 | -1.68% [at 53 µM] (inactive) | –
74 | Cc1c(C)c([N+](=O)[O-])c(C(C)(C)C)c([N+](=O)[O-])c1C | – | 35.6 µM (active)
75 | CCOC(=O)c1ccc(C2CCC(NC[C@H](O)COc3ccc(O)c(NS(C)(=O)=O)c3)CC2)cc1 (stereo partly specified) | – | 5.84 µM (active)
76 | Cc1nc(-c2ccc(Cl)cc2)oc1COC(C)(C)C(=O)O | 0.249% [at 53 µM] (inactive) | –

Reference: PubChem BioAssay (Tox21)
